Compounds with a hit are over-represented: about 14% of the library has one in this group of screens.
CHX counter – Cycloheximide Counterscreen for Small Molecule Inhibitors of Shiga Toxin | cell reporter, cycloheximide protein synthesis inhibition counterscreen | max response, % | 300,000 compounds, 12% hits | AID 2314, 2010; in the data active means max response mostly above about 13%, no sharp cut-off; inactive means mostly below about 14%; further: read at 38.3 µM for the half of the compounds with a filed dose
Giardia FBPA inh – qHTS Assay for Inhibitors of Fructose-1,6-bisphosphate Aldolase from Giardia Lamblia. A8B2U2. purified Giardia FBPA. Potency, µM (highest dose often 59.6 µM), most hits filed as inhibitors. 290,000 compounds, 0.71% hits; further: nearly all actives have a fitted effect of over 55% in size
Target sequence (A8B2U2 whole entry, looked up): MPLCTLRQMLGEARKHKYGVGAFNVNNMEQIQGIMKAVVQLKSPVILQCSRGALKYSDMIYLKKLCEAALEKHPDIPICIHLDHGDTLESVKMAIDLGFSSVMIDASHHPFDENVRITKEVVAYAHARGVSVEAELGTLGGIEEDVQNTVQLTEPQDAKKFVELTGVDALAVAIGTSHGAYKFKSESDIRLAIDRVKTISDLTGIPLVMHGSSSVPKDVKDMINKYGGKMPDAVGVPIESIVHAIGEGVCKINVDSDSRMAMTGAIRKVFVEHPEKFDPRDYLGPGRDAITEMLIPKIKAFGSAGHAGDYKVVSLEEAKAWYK
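40 nM FBPA preincubated 10 min at RT with compound (up to 57.5 uM final), then substrate plus GAPDH/TPI/NAD/arsenate coupling and diaphorase/resazurin added. Fluorescence read after 20 min at RT, 525/598 nm.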
LmPK inhibitor – qHTS Assay for Inhibitors of Leishmania Mexicana Pyruvate Kinase (LmPK). AID 1721, 2009. 290,000 compounds, 0.37% hits. purified LmPK, Kinase-Glo ATP luminescence, 1 h. Potency, µM (doses to about 57.5 µM), hits mostly inhibitors
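In 50 mM imidazole pH 7.2 with 7 mM MgCl2, LmPK (0.1 nM) turned over PEP (0.5 mM) and ADP (0.1 mM) for 1 h at room temperature. Luciferase read-out of ATP.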
NS1 function inh – qHTS Assay for Inhibitors of Influenza NS1 Protein Function; 270,000 compounds, 0.4% hits; Potency, µM (series often up to 46.1 µM); AID 2326, 2010; calls by dose curve; further: actives are rising curves; nearly all actives have a fitted effect of over 50% in size
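Read-out: OD600 growth recovery of NS1-expressing budding yeast. Cells grown overnight at 30C in -URA glucose medium, washed, resuspended and diluted 1:100 in 2% galactose assay medium, pH 6.0. Same strain lacking NS1 served as positive control.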
Shiga toxin inh – A qHTS for Small Molecule Inhibitors of Shiga Toxin | Vero cells, Shiga toxin protein synthesis inhibition reporter | inhibition, % at 38.7 µM | 290,000 compounds, 9.2% hits | AID 2315, 2010; in the data active means inhibition mostly above about 28%, no sharp cut-off; inactive means mostly below about 43%
Of the large screens only hits and unclear results are named; the others gave an inactive call; ! = a repeat was not active. Unless noted, the call rests on the fitted dose curve; in most records, active means well fitted curve in the direction sought with a large enough effect; inconclusive means small, poorly fitted or top-dose-only effect, or another doubt; inactive means no such curve, though single readings can be large; an effect the other way counts as inactive or inconclusive.

O=C(CCNC(=O)C1CCN(S(=O)(=O)c2ccccc2)CC1)NCCc1cccc(F)c1	none (no result: Giardia FBPA inh)
CCC1CCCCN1C(=O)CSc1nnc(-c2ccc(OC)cc2)o1 (centres undefined)	none
COc1ccc(-c2nc(CS(=O)CC(=O)NCCC3=CCCCC3)c(C)o2)cc1 (centres undefined)	CHX counter 31
CC1CC(C)CN(C(=O)CNC(=O)c2ccc3ccccc3c2)C1 (centres undefined)	CHX counter 18.5
Cn1c(C(=O)NCc2ccc3c(c2)OCO3)cc2sccc21	none
COc1ccccc1CC(=O)Nc1ccc(-c2nnc(-c3ccco3)o2)cc1	CHX counter 24
O=C(Nc1cccc(Br)c1)c1ccn[nH]1	CHX counter 45.4, Shiga toxin inh 34.6
O=C(N/N=C/c1ccc(O)c([N+](=O)[O-])c1)c1ccncc1	LmPK inhibitor inconclusive
COc1ccc(NC2C[C@H]3CCCC(=O)N4CC[C@@H](C2)[C@@H]34)cc1 (some centres undefined)	none (no result: LmPK inhibitor, NS1 function inh)
Cc1ccc(NC(=O)COc2nc(C)cs2)cc1	none
O=C(Nc1ccc(Cl)c(Cl)c1)c1ccc(Cn2cc(Cl)cn2)cc1	CHX counter 31.9, Shiga toxin inh active
O=C(CCc1c[nH]c2ccccc12)OCc1cccc([N+](=O)[O-])c1	none
O=C(Nc1ccc(-c2nc3ccccc3s2)cc1)c1cc(-n2cnnc2)ccc1Cl	CHX counter 27.0 (no result: Giardia FBPA inh)
CC(=O)C1=C(O)C(=O)N(c2ccc(Br)cn2)C1c1ccccc1F (centres undefined)	none
CC(=C/c1ccccc1)/C=N/N1CCN(Cc2ccc(C)cc2)CC1	none
Cc1ccc(C(=O)NCCCNC(=O)Cc2ccccc2)cn1	none
C=CCSc1nnc(-c2sc(-c3ccccc3)nc2C)n1C	CHX counter 42
CC(=O)Nc1ccc(OC(=O)N2CCCCC2)cc1	CHX counter 12
CCN(C(=O)c1ccc(N2CC3CC(C2)c2cccc(=O)n2C3)c(NC(=O)c2ccncc2)c1)c1cccc(C)c1 (centres undefined)	none (no result: Giardia FBPA inh)
CCCCCCCNC(=O)CN1N=C(c2ccc(C)cc2)CCC1=O	none
CCOC(=O)c1ccc(NC(=S)Nc2ccc3[nH]c(=O)[nH]c3c2)cc1	none
CCNc1ccccc(-c2ccc3ccccc3n2)c1=O	CHX counter 40.5, Giardia FBPA inh inconclusive, Shiga toxin inh 133.8
O=C(CSc1nnc(-c2ccccc2Cl)n1Cc1ccco1)Nc1ccc2c(c1)OCCO2	CHX counter 13
CCCCOc1ccc(-n2nc(C)cc2C)nn1	CHX counter 28.6, Shiga toxin inh 54.8
CCOCCn1c(=O)c2c(nc3n2CC(C)CN3CCc2ccccc2)n(C)c1=O (centres undefined)	none
COC(=O)c1c(-c2cccc(C)c2)csc1NC(=O)C1CCCO1 (centres undefined)	CHX counter 27
O=C1NC(=O)[C@]2(Cc3ccccc3N3CCN(c4ccccc4)CC32)C(=O)N1Cc1ccccc1 (some centres undefined)	CHX counter 30.1, Shiga toxin inh 54.3
N#C/C(=C\c1cccs1)Sc1nc2ccccc2s1	CHX counter 31, Shiga toxin inh 44
COc1ccccc1C(=O)N/N=C/c1ccc2c(c1)OCO2	CHX counter 35, Shiga toxin inh 89
Fc1cccc(CSc2ccc(-c3ccco3)nn2)c1	CHX counter 67, Shiga toxin inh 79
N#C/C(=C/c1ccc(N2CCCCC2)o1)C(=O)Nc1ccc(Cl)cc1	CHX counter 35, Shiga toxin inh 76
COc1ccc(-c2noc(-c3ccc(Cl)cc3)n2)cc1	CHX counter 25, Shiga toxin inh 48
Cc1cc(OCc2nc(-c3cccnc3)no2)c(C)cc1Br	NS1 function inh inconclusive
CCc1ccc(C(=O)Nc2ccc3nc(C)ccc3c2)cc1	CHX counter 31.1
O=C1Nc2ccccc2Nc2ccccc21	none
Cc1nc2cc3ccccc3cc2n1C	CHX counter 19, Shiga toxin inh 48
O=C(NCC1CCCO1)c1cc2c(s1)CCC2 (centres undefined)	CHX counter 52, Shiga toxin inh 89 (no result: NS1 function inh)
CCn1c(SCc2ccccc2F)nnc1-c1ccncc1	none
COc1cc2ccccc2cc1C(=O)N/N=C/c1ccc2c(c1)OCO2	none (no result: Giardia FBPA inh)
COc1ccc(-c2csc(N3C(=O)C4C5c6ccccc6C(c6ccccc65)C4C3=O)n2)cc1 (centres undefined)	none
O=C(N/N=C/c1cccs1)c1cc(-c2cccc3ccccc23)n[nH]1	CHX counter 46.5
CCc1c(C)sc(NC(=O)c2cc(C3CC3)on2)c1C#N	none
O=C(Nc1ccc(Cl)cc1F)c1cccc2ccccc12	CHX counter 27, Shiga toxin inh 34
O=C(COC(=O)Cn1cnc2ccccc21)Nc1cccc(S(=O)(=O)N2CCOCC2)c1	none (no result: NS1 function inh)
Cc1cc([N+](=O)[O-])ccc1NC(=O)/C=C/c1cccs1	CHX counter 42.4, Shiga toxin inh 59.3
Cc1ccc(S(=O)(=O)N2CCCN(S(=O)(=O)c3ccc4ccccc4c3)CC2)cc1	none
COc1ccc(-c2ccc(SCC(=O)Nc3nnc(C)s3)nn2)cc1	none (no result: NS1 function inh)
Cc1cc(C(F)(F)F)n2nc(C)c(-c3ccc(Cl)cc3)c2n1	none
CCC(C)(C)C1CCC(=NNC(=O)c2ccoc2C)CC1 (centres undefined)	CHX counter 56.3, NS1 function inh inconclusive, Shiga toxin inh 69.3
Cc1ccc(-c2nnc(SCC(=O)N/N=C/c3ccccc3C(=O)O)n2-c2ccc(Cl)cc2)cc1	Giardia FBPA inh inconclusive
C/C(=N\Nc1nc2c(s1)CCCC2)c1ccc(Cl)cc1	CHX counter 83, Giardia FBPA inh inconclusive, Shiga toxin inh 116
CC(C)CN(C(=O)c1ccc(F)cc1F)c1c(N)n(CC(C)C)c(=O)[nH]c1=O	none
Cc1ccc(-c2nc(CS(=O)CC(=O)NCCCc3ccccc3)c(C)o2)cc1 (centres undefined)	CHX counter 22
O=C(/C=C/c1ccccc1)NCCCNC(=O)/C=C/c1ccccc1	none (no result: NS1 function inh)
COc1cccc(-c2ccc(NC(=O)C3CCCN(CCCn4cccn4)C3)cc2)c1 (centres undefined)	none (no result: Giardia FBPA inh)
CN(C)c1ccc(NC(=O)N2CCOCC2)cc1	CHX counter 39.4, Giardia FBPA inh inconclusive, Shiga toxin inh 71.7
COc1ccc(O[C@H]2C=C[C@@H](c3ccccc3)O[C@@H]2CON=C(C)C)cc1	none (no result: CHX counter, LmPK inhibitor, NS1 function inh, Shiga toxin inh)
CCOC(=O)c1cc(C)n(CCc2cnc[nH]2)c1C	CHX counter 14.7
COc1cccc(NC(=O)Nc2ccc3c(c2)OCO3)c1	CHX counter 39.6, Giardia FBPA inh inconclusive, Shiga toxin inh 77.1
O=C(Nc1cccc(-c2nc3ccccc3s2)c1)c1ccc2c(c1)OCO2	none (no result: Giardia FBPA inh)
N/C(=N\OC(=O)COc1ccc(Cl)cc1Br)c1cccnc1	CHX counter 31.0, Shiga toxin inh 112.7 (no result: NS1 function inh)
Cc1nc2cc(NC(=O)c3ccc([N+](=O)[O-])s3)ccc2s1	CHX counter 34, Shiga toxin inh 52 (no result: Giardia FBPA inh)
COc1ccc(NC(=O)CCNS(=O)(=O)c2cc(Br)cnc2N)c(OC)c1	none (no result: Giardia FBPA inh)
